Among all 330,000 compounds or so, about 10,000 (3%) were called active. The entries come from a sample that favours actives as a whole. Values without a mark were called inactive.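 How the source made its calls: active means inhibition of at least 50% at 8 µM in the primary screen; inactive means the rest.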
molecular target: Protein Mdm4 (Homo sapiens) + E3 ubiquitin-protein ligase Mdm2 (Homo sapiens) (UniProt O15151+Q00987); test: inhibitors of human Mdm2-MdmX association, primary screen, cell-based, luminescence, split luciferase, SaOS-2, uHTS (AID 485346); conditions: SaOS-2 split-luciferase Mdm2/MdmX complementation, at 8 µM, stronger effect = higher value
Sequence (O15151 whole entry, looked up): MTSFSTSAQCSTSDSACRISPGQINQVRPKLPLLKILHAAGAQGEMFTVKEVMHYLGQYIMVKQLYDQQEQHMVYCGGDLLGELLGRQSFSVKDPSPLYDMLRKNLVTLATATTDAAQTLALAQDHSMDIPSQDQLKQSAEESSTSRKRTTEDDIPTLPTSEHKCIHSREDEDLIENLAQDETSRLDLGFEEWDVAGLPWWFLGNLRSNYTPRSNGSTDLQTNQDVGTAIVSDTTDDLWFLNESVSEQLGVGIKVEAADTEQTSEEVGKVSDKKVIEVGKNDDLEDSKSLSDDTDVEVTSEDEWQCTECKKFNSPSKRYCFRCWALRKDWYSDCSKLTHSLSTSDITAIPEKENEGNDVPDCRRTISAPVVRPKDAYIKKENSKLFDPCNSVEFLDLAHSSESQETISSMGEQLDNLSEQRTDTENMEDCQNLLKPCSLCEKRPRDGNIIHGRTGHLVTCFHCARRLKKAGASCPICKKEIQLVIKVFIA
Sequence (Q00987 whole entry, looked up): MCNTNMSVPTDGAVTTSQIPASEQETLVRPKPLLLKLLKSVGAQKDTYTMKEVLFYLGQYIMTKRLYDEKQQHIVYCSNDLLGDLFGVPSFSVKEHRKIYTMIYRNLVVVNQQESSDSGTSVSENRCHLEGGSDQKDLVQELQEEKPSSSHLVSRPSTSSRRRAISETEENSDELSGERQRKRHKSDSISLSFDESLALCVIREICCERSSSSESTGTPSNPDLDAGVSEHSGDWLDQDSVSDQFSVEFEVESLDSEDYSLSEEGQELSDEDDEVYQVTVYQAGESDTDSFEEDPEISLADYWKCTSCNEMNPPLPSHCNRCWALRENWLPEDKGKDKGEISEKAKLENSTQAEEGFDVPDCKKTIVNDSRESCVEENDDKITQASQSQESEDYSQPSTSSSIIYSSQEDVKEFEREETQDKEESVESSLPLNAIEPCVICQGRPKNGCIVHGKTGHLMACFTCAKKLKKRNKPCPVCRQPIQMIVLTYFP

Compound | inhibition
CC(C(=O)Nc1ccc(O)c(C(=O)O)c1)N1C(=O)/C(=C/c2cccs2)SC1=S (stereo not given) | 7.51%
Cn1c(=O)n(C)c2cc(C(=O)Nc3ccc(Br)cc3)ccc21 | 56.8% (active)
Cn1nccc1NS(=O)(=O)c1ccc(F)cc1 | -11.5%
CC(=O)N1CCc2c(sc(NC(=O)CCS(=O)(=O)c3ccc(C)cc3)c2C(N)=O)C1 | 25.4%
COc1ccc(CN2CCN(C(=O)CCC(=O)Nc3nnc(C(C)C)s3)CC2)cc1F | 16.8%
CCN(CC(=O)Nc1c(F)cccc1F)C(=O)c1ccc(-c2ccc(C(C)=O)cc2)o1 | -16.4%
COC(=O)Cn1c(=NC(=O)c2cc(OC)c(OC)c(OC)c2)sc2cc(OC)ccc21 | 34.7%
COCCN1C(=O)N[C@@H](c2ccccc2)C(C(=O)OC)=C1C | -16.5%
C/C(=N\NC(=O)c1ccc(NS(=O)(=O)c2cccs2)cc1)c1ccc2ccccc2c1 | -6.93%
Brc1cnc(N2CCCC2)nc1N1CCCCC1 | -7.46%
O=C(Nc1ccncc1)Nc1ccc(F)cc1 | 14%
CC1=C(C(N)=O)C(c2ccc(Br)cc2)n2ncnc2N1 (stereo not given) | 5.41%
CCOC(=O)c1ccc(NC(=O)c2nc[nH]c2C(=O)NCc2ccccc2)cc1 | 33.2%
CCCCCCC(=O)N(O)C1CC(=O)N(c2ccccc2)C1=O (stereo not given) | 61.2% (active)
COc1ccc(-c2nc3n(c(=O)c2C#N)CCS3)c(OC)c1 | 1.98%
CCN(CC)S(=O)(=O)c1ccc(Cl)c(NC(=O)c2ccncc2)c1 | 11.7%
Cc1ccc(C(=O)/C=C/Nc2ccc(S(=O)(=O)Nc3onc(C)c3C)cc2)cc1 | 0.513%
COc1ccccc1-c1nnc2n1N=C(c1ccc(OC(F)F)c(OCC3CC3)c1)CS2 | 23.3%
COc1ccc(C2c3[nH]c4ccccc4c3C[C@H]3C(=O)N(CC(C)C)CC(=O)N23)c(OC)c1 (stereo not given in full) | 13.6%
COc1ccc(C(C(=O)NC2CCCCC2)N(C(=O)CCl)c2ccccc2Cl)cc1 (stereo not given) | 92% (active)
CCc1cc2c(N3CCN(c4nnc(CC)s4)CC3)ncnc2s1 | 29.4%
CC[C@]12c3[nH]c4ccc(Cl)cc4c3CCN1C(=O)[C@@H](CC(=O)NCCCOC)C[C@@H]2C(=O)N1CCN(C(=O)c2ccco2)CC1 | 2.9%
CCNCCC(=O)N1c2ccccc2Sc2ccc(NC(=O)OCC)cc21 | 11.1%

Compound | inhibition
CCS(=O)(=O)N1CCC(N2CCN(c3ccccc3)CC2)CC1 | 1.56%
C=C1CCC(N(O)c2cc(C)on2)C(=C)CCC2C1CC2(C)C (stereo not given) | -8.29%
CCOc1ccccc1NC(=O)Cc1cccs1 | 2.43%
Cn1nc(C(=O)OCC(=O)N(Cc2ccccc2)C(C)(C)C)c2ccccc2c1=O | 14.1%
CCOC(=O)C1CCN(C(=O)C2CCN(S(=O)(=O)CC)CC2)CC1 | 12.2%
Brc1ccc2ncnc(NCc3cccnc3)c2c1 | 73.1% (active)
O=C(Nc1ccc(Cl)cc1)Nc1nnc(/C=C/c2ccccc2)s1 | 84.4% (active)
O=C(NNc1cc(Cl)ccc1Cl)c1cccnc1Cl | 9.63%
CCCCCCSc1ccc([C@@H]2[C@@H]3C(=O)N(CC)C(=O)[C@@H]3[C@]3(C(=O)OC)CCCCN23)cc1OC | 54.2% (active)
Cc1cccc(C(=O)Nc2ccc(CC(=O)O)cc2)c1 | -7.55%
O=C(Cn1c2[n+](c3ccc(C(F)(F)F)cc31)CCCCC2)Nc1c(F)cccc1F | 13%
COc1ccc(/C=C/c2noc(-c3ccccc3OC(C)=O)n2)cc1 | -61.9%
COc1ccc2c(c1)CCNC2Cc1ccc(OC)c(O)c1 (stereo not given) | -20.9%
CCS(=O)(=O)c1ccc(C(=O)NC)c(Cl)c1Cl | 13.4%
CCc1ccc(OCC2c3cc(OC)c(OC)cc3CCN2C(C)=O)cc1 (stereo not given) | 6.86%
COc1ccc(C2C(C(C)=O)=C(O)C(=O)N2CCc2c[nH]c3ccccc23)cc1 (stereo not given) | -16.3%
O=C(CC1CCCCC1)NCc1ccc(F)cc1 | -13.5%
COCCC(=O)Nc1ccc2c(c1)CN(C(=O)CCOC)CC2 | 8.33%
Cc1nonc1C1CCCN1Cc1nc(-c2ccc(F)cc2F)oc1C (stereo not given) | 29.7%
CC(C)(C)NC(=O)NC(=O)CN1CCC(Cc2ccccc2)CC1 | 12%
Cc1cc(C)c(C#N)c(SCC(=O)N(CC(C)C)C2CCS(=O)(=O)C2)n1 (stereo not given) | 18%
O=C(CSc1nnc(CNC(=O)c2ccc(F)cc2)o1)Nc1ccc2c(c1)OCO2 | 5.86%
Cc1ccc(S(=O)(=O)N2CCCCC2)cc1C(=O)N1CCN(CCO)CC1 | 18.6%

Compound | inhibition
COCc1[nH]nc2c1C(C1C=CCCC1)C(C#N)=C(N)O2 (stereo not given) | 23.8%
Cc1nc(N2CCN(c3ccccn3)CC2)c2c(C)c(C(=O)Nc3ccc(F)c(Cl)c3)sc2n1 | 61.2% (active)
Cc1nc2ccccc2nc1N/N=C/c1ccc(O)cc1O | 77.6% (active)
Fc1ccccc1-c1cc2cc3c(cc2cn1)OCO3 | -231%
Cc1ccc(/C=C2/SC(=S)N(CCC(=O)NCCCN3CCOCC3)C2=O)cc1 | -3.05%
Cc1cccc2cc(CN(Cc3cccs3)C(=S)NCc3ccco3)c(=O)[nH]c12 | 19.1%
CCOC(=O)c1c(NC(=O)c2ccc(S(=O)(=O)N(C)CC3CCCO3)cc2)sc2c1CC(C)(C)NC2(C)C (stereo not given) | 79.5% (active)
COc1cc2cc(C(=O)N/N=C/c3cccc(OC)c3OC)[nH]c2cc1OC | -21.6%
COc1ccc(NC(=O)N(C)C[C@H]2Oc3ccc(NC(=O)C4CC4)cc3C(=O)N([C@H](C)CO)C[C@@H]2C)cc1 | -5.08%
C[C@@H]1C(c2ccc(F)cc2)=NN(c2ccc(Br)cc2)[C@H]1C(=O)N1CCOC1=O | 9.83%
CCCCN1C(=O)/C(=C2/C=CC=CN2C)SC1=S | -6.03%
CCOC(CNC(=O)C1CCN(S(=O)(=O)c2ccc3nc4c(c(C(=O)O)c3c2)CC(C)CC4)CC1)OCC (stereo not given) | 14.5%
Cc1cccn2c(=O)c3cc(C#N)c(=O)n(CCCN4CCOCC4)c3nc12 | 16%
c1ccc(-c2nccc(-c3ccc(-n4cnc5ccccc54)cc3)n2)nc1 | 28.4%
N=c1c2c(-c3ccccc3)c(-c3ccccc3)n(Cc3ccccc3)c2ncn1CCCO | 57.2% (active)
Cc1cc(=O)cc(C)n1-c1ccc(Cl)c(Cl)c1 | 15.1%
CC(C)NC(=O)c1ccccc1S(=O)c1ccccc1C#N (stereo not given) | -7.43%
Cc1nc2nc(SCC(=O)Nc3cccc(F)c3)[nH]c2cc1Br | 23.9%
CC1C(=O)C(C)C(c2ccc(O)cc2)NC1c1ccc(O)cc1 (stereo not given) | -1.09%
Oc1ccc(N=Nc2nccs2)c(O)c1 | 53.8% (active)
C#CCSc1nnc(-c2sc3ccccc3c2Cl)o1 | -91.8%
CCCCNC(=O)CSc1nc2n[nH]c(C)c2c(=N)n1-c1cccc(Cl)c1C | -6.85%
O=C(C1CCC(=O)N(C2CC2)C1)N1CCN(c2ccc(Cl)cc2)CC1 (stereo not given) | -4.59%

Compound | inhibition
c1ccc2c(c1)CSc1sccc1C2=C1CCNCC1 | 78.5% (active)
CC(C)C[C@H](CO)Nc1nc(N(C)c2cccc(Cl)c2)c2ncn(C(C)C)c2n1 | 22.9%
Fc1ccc(-c2ccc(CNCc3ccccn3)o2)cc1Cl | 1.76%
Fc1ccc(CNc2nc3ccccc3n3nnnc23)cc1 | 54% (active)
O=c1c2c3c(sc2n(CCN2CCCC2)c(=O)n1Cc1ccccc1)CCCCC3 | 28.5%
CCN1CCN(c2nc(Nc3cc(OC)ccc3OC)nc(Nc3cc(OC)ccc3OC)n2)CC1 | 56.2% (active)
CCSc1nsc(NC(=O)Nc2ccccc2OC)n1 | -33.9%
COc1ccccc1CNS(=O)(=O)c1cc(C(=O)NCc2ccccn2)c(Cl)cc1Cl | -21.7%
S=C(NCc1cccnc1)Nc1ccc(Cl)cc1Cl | 4.36%
O=C(Nc1cccc(-c2cscn2)c1)C1CCN(Cc2ccsc2)CC1 | 12.7%
Cc1cn(C2OC[C@@H](O)[C@@H]2CO)c(=O)[nH]c1=O (stereo not given in full) | -25.3%
COc1ccc(Nc2ccc([N+](=O)[O-])cn2)cn1 | 8.39%
COc1ccccc1-c1sc2ccccc2c1C#CC1(O)CCCCC1 | 12%
CC(CNC(=O)c1ccc(N)cc1)NC(=O)c1ccc(N)cc1 (stereo not given) | -17.5%
CCNC(=O)N(CC)C[C@H]1N[C@@](CC)(C(=O)OC)[C@H]2C(=O)N(Cc3ccccc3)C(=O)[C@@H]12 | 13.8%
O=[N+]([O-])c1cc(S(=O)(=O)Nc2cccc(Cl)c2)ccc1N=Nc1c(O)[nH]c2ccccc12 | 97.4% (active)
N#Cc1ccc(Oc2ccc(C(F)(F)F)cc2NC(=O)c2ccc(F)cc2)cc1 | 9.08%
Cc1c(Cl)cccc1NC(=O)Nc1ccc(C(=O)N2CCCC2)cc1 | 41.9%
COc1ccc(-c2nc(-c3ccccc3)no2)c(OC)c1 | 58.4% (active)
C=CCC[C@@H](Cc1ccc(F)cc1)C(=O)OC[C@H](Cc1c[nH]c2ccccc12)NC(=O)[C@@H](CC=C)CC(=O)N(CCO)Cc1ccccc1 | 87.5% (active)
C=CCN(CC=C)S(=O)(=O)c1ccc(C(=O)Nc2sc3c(c2C(N)=O)CCCCC3)cc1 | 92.8% (active)

Reference: PubChem BioAssay AID485346 (Sanford-Burnham Center for Chemical Genomics, 2010)
